Bioassay records from PubChem BioAssay.
A selection: hits, their analogues and other compounds. The true share with any hit is near 4.3%.
UBC13 polyUb – inhibitors of human UBC13 polyubiquitin chain formation; inhibition, % at 20 µM; TR-FRET; 330,000 tested, 0.47% active; P61088; in the data active = inhibition above about 45%, passing the limit was not always enough; inconclusive = no clear call, values can overlap the other calls
Target sequence (P61088 whole entry, looked up): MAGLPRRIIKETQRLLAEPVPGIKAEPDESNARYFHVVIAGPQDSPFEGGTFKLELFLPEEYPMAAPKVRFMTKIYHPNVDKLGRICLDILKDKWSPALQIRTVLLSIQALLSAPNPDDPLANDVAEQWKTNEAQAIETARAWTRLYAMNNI
Yeast superoxide – lowers age-related superoxide in aged yeast cells. 330,000 tested, 0.18% active. S. cerevisiae aged cells, superoxide DHE fluorescence; active compounds read low. superoxide response (% of plate mean), % at 10 µM;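 active = superoxide response under a set limit, about three screen SD below normal, cut at about 65% in these data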;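 note: yeast aged for seven days with compound at 30 °C before DHE staining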
NR3A LBD binder – modulates the human NR3A ligand-binding domain | NR3A LBD differential scanning fluorimetry, Tm shift; 0% = protein alone, 100% = glycine-bound protein | Tm shift relative to glycine control, % at 25 µM | 340,000 tested, 2.5% active;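 active = melting temperature shift of at least 10% of the positive control shift, at one fixed dose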
dFosB act – mouse delta FosB homodimer activation; P13346; purified delta FosB, TAMRA-CDK5 oligo fluorescence polarization; percent of positive-control signal above neutral wells; activation, % at 25 µM; 340,000 tested, 0.99% active;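 active = mean activation above about 17%, with every replicate also reaching it, limit read from the data, passing the limit was not always enough; inconclusive = only one of the two conditions met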
Target sequence (P13346 whole entry, looked up): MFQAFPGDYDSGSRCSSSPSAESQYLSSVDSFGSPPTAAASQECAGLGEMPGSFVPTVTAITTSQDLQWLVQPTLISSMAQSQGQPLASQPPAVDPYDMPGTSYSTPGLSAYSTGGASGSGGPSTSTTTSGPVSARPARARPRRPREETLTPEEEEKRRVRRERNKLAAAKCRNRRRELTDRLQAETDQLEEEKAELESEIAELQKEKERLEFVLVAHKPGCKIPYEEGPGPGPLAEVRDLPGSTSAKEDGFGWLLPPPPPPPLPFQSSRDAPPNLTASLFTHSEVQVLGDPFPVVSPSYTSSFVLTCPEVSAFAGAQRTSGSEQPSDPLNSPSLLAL
NALP1 yeast inh – inhibitors of NALP1 inflammasome in yeast; inhibition, % at 10 µM; S. cerevisiae NALP1/ASC/caspase-1 growth, X-gal OD620, 72 h; 280,000 tested, 0.61% active; in the data active = inhibition mostly above about 24%, no sharp cut-off; inactive = mostly below about 32%
Hits are given with their value.

Nc1cc(=O)[nH]c(SCC(=O)Nc2cc(S(=O)(=O)N3CCCCCC3)ccc2Cl)n1 was read as UBC13 polyUb inactive, Yeast superoxide inactive, NR3A LBD binder inactive and dFosB act 37.
COc1ccc(-c2oc3c4c(cc(OC)c3c(=O)c2CC=C(C)C)OC(C)(C)C=C4)c(OC)c1 was read as UBC13 polyUb inactive and Yeast superoxide inactive.
`O=C(O)c1ccc(Cl)cc1Nc1nc2cc(Cl)ccc2o1` gave Yeast superoxide inactive, NR3A LBD binder 14, dFosB act inactive and NALP1 yeast inh inactive.
Screening COc1ccccc1N(CCC#N)C(=S)Nc1ccc(S(=O)(=O)N2CCOCC2)cc1 returned UBC13 polyUb inactive, Yeast superoxide inactive, NR3A LBD binder inactive and dFosB act inactive.
For Cc1ccc(Nc2nc3ccccc3s2)cc1 the results were UBC13 polyUb inactive, Yeast superoxide inactive, NR3A LBD binder 22.0, dFosB act inactive and NALP1 yeast inh inactive.
For O=[N+]([O-])c1ccc(N/N=C/c2cccc(O)c2O)c(S(=O)(=O)N2CCOCC2)c1 the results were UBC13 polyUb inactive, Yeast superoxide inactive, NR3A LBD binder 30.4, dFosB act inconclusive and NALP1 yeast inh inactive.
For COc1ccc2nc(NC(=O)c3ccc(F)cc3)sc2c1 the results were UBC13 polyUb inactive, Yeast superoxide inactive, NR3A LBD binder 10, dFosB act inactive and NALP1 yeast inh inactive.
COc1ccc(-c2noc(N3CCCC(C(=O)Nc4ccc(F)cc4F)C3)n2)cc1 (stereo not given) was read as UBC13 polyUb inactive, Yeast superoxide inactive, NR3A LBD binder inactive, dFosB act inactive and NALP1 yeast inh inactive.
`Cc1ccc(CNc2ncnc3c2cnn3-c2ccccc2)cc1` gave UBC13 polyUb inactive, Yeast superoxide inactive, NR3A LBD binder inactive, dFosB act inactive and NALP1 yeast inh inactive.
COc1ccc(C(=O)Nc2ccc(S(=O)(=O)N3CCOCC3)cc2)cc1 was read as UBC13 polyUb inactive, Yeast superoxide inactive and NR3A LBD binder 27.
`c1ccc(Nc2nc(N3CCCC3)nc(N3CCOCC3)n2)cc1` gave UBC13 polyUb inactive, Yeast superoxide inactive, NR3A LBD binder inactive and dFosB act inactive.
Screening Cc1cccc(Nc2ccc([N+](=O)[O-])cn2)c1 returned UBC13 polyUb inactive, Yeast superoxide inactive, NR3A LBD binder inactive, dFosB act inactive and NALP1 yeast inh inactive.
Screening Cc1onc(-c2ccccc2Cl)c1C(=O)N1C=CC(C(F)(F)F)=NCC1 returned UBC13 polyUb inactive, Yeast superoxide inactive, NR3A LBD binder inactive, dFosB act inactive and NALP1 yeast inh 58.
Screening Cn1ncc(N=Cc2c(O)ccc3ccccc23)c1C(=O)Nc1cccc(Cl)c1 returned UBC13 polyUb inactive, Yeast superoxide inactive, NR3A LBD binder inactive, dFosB act inactive and NALP1 yeast inh inactive.
`COC(=O)c1ccc(Nc2cc(C)nc(-c3ccccc3O)n2)cc1` gave UBC13 polyUb inconclusive, Yeast superoxide inactive, NR3A LBD binder 23, dFosB act inactive and NALP1 yeast inh inactive.
`CCCN(C(=O)Cn1nc(C)c([N+](=O)[O-])c1C)c1c(N)n(Cc2ccccc2)c(=O)[nH]c1=O` gave UBC13 polyUb inactive, Yeast superoxide inactive, NR3A LBD binder inactive and dFosB act 18.1.
For Cc1cc(C)nc(NS(=O)(=O)c2ccc(NC(=O)c3ccc(S(=O)(=O)N4CC(C)OC(C)C4)cc3)cc2)n1 (stereo not given) the results were UBC13 polyUb inactive, Yeast superoxide inactive, NR3A LBD binder inactive, dFosB act inactive and NALP1 yeast inh inactive.
For Cc1c(C(c2cccc([N+](=O)[O-])c2O)c2c(C)n(C)n(-c3ccccc3)c2=O)c(=O)n(-c2ccccc2)n1C the results were UBC13 polyUb inactive, Yeast superoxide inactive, NR3A LBD binder inactive, dFosB act inactive and NALP1 yeast inh inactive.
`CCn1c(=S)sc2c(=O)n(CC(=O)Nc3ccccc3OC)c(C)nc21` gave UBC13 polyUb inactive, Yeast superoxide inactive, NR3A LBD binder inactive, dFosB act inactive and NALP1 yeast inh inactive.
Screening Cc1ccc(C(C)NC(=O)/C(C#N)=C\c2c(C)[nH]c3ccccc23)cc1 (stereo not given) returned UBC13 polyUb inactive, Yeast superoxide inactive, NR3A LBD binder 17, dFosB act inactive and NALP1 yeast inh inactive.
`N#CC(C(=O)Nc1ccc(Cl)cc1)=C1Nc2ccccc2N1` gave UBC13 polyUb inactive, Yeast superoxide inactive, NR3A LBD binder 23.8, dFosB act inactive and NALP1 yeast inh inactive.
`CC1CCN(S(=O)(=O)c2ccc(NC(=O)Cn3nnc(-c4ccccc4)n3)cc2)CC1` gave UBC13 polyUb inactive, Yeast superoxide inactive, NR3A LBD binder 11, dFosB act inconclusive and NALP1 yeast inh inactive.
Fc1cccc(Nc2ncnc3c2cnn3-c2ccccc2)c1 was read as UBC13 polyUb inactive, Yeast superoxide inactive, NR3A LBD binder 28, dFosB act inactive and NALP1 yeast inh inactive.
CC(C)c1nnc(NC(=O)COc2ccc3c(c2)OCO3)s1 was read as UBC13 polyUb inactive, Yeast superoxide inactive, NR3A LBD binder inactive, dFosB act inactive and NALP1 yeast inh 30.
`Cc1c(C=O)c(C=O)c(C)n1Cc1ccccc1` gave UBC13 polyUb inactive, Yeast superoxide inactive, NR3A LBD binder inactive, dFosB act inactive and NALP1 yeast inh 37.
CN(C)CCCn1c2c3ccccc3ccc2c2oc(=O)c3ccccc3c21 was read as NR3A LBD binder inactive and dFosB act 73.
`O=C(Nc1ccc(Cl)cc1)c1ccc(S(=O)(=O)N2CCOCC2)cc1` gave UBC13 polyUb inactive, Yeast superoxide inactive, NR3A LBD binder 15, dFosB act inactive and NALP1 yeast inh inactive.
O=C(NN=C(Cc1ccccc1)Cc1ccccc1)C1CC1 was read as UBC13 polyUb inactive, Yeast superoxide inactive, NR3A LBD binder inactive, dFosB act inactive and NALP1 yeast inh inactive.
`C#CCOCCOCCOCCNc1nc(N2CCOCC2)nc(N2CCN(C(=O)[C@H](CCCCN)n3cc(CCC(=O)O)nn3)CC2)n1` gave NR3A LBD binder inactive and dFosB act inactive.
Screening CCS(=O)(=O)c1ccc(-c2cccc(NC(=O)COc3ccc(Cl)cc3)c2)nn1 returned UBC13 polyUb inactive, Yeast superoxide inactive, NR3A LBD binder inactive, dFosB act inactive and NALP1 yeast inh inactive.
COc1ccc2[nH]c3c(c2c1)CCN1C(=O)C(CC(=O)NCc2ccco2)C[C@H](C(=O)N2CCCCC2)[C@@]31CCc1ccccc1 (stereo not given in full) was read as Yeast superoxide inactive, NR3A LBD binder inactive and dFosB act inactive.
`CCNC(=O)COC(=O)c1ccc(-c2nc3ccccc3s2)s1` gave UBC13 polyUb inactive, Yeast superoxide inactive, NR3A LBD binder inactive, dFosB act inactive and NALP1 yeast inh inactive.
O=C(CCc1ccccc1)NNC(=O)COc1ccccc1 was read as UBC13 polyUb inactive, Yeast superoxide inactive, NR3A LBD binder 12.7, dFosB act inactive and NALP1 yeast inh inactive.
`O=C(Nc1ccc(Br)c2ccccc12)c1ccc2ccccc2c1O` gave Yeast superoxide inactive, NR3A LBD binder 19, dFosB act inactive and NALP1 yeast inh inactive.
`CCN1CCN(CCCNC(=O)c2ccc(/C=C3/Oc4ccccc4N(Cc4cccc(C)c4)C3=O)cc2)CC1` gave UBC13 polyUb 64, Yeast superoxide inactive, NR3A LBD binder inactive, dFosB act inactive and NALP1 yeast inh inactive.
